Data: PubChem BioAssay AID720706 (Broad Institute, 2013)
About 5,500 (1.6%) of roughly 350,000 compounds were called active. This is one part of a sample in which actives are shown more often than they occur.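 Rule for the calls: active = significant combined selectivity score with lowered wild-type GFP, culture density cut under 30%, mutant RFP and density less affected; inactive = any of these conditions unmet.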

test: GFP drop in mixed WT/humanized-ribosome E. coli culture – GFP/RFP fluorescence, OD600, single point, bacterial rRNA inhibitor project, primary screen (AID 720706); settings: E. coli WT GFP vs humanized-ribosome RFP mutants, 24 h; GFP signal change (wild-type ribosome): stronger effect = lower value, DMSO median 0, no signal -100; OD600 change: measured here: OD600 growth, DMSO median 0, no signal -100; RFP signal change: measured here: RFP humanized mutant strains, DMSO median 0, no signal -100, concentration not given here

Row | SMILES | GFP signal change (wild-type ribosome) | OD600 change [%] | RFP signal change [%]
1 | CCN(CC)CCNC(=O)c1ccc(NC(=O)c2c(F)cccc2Cl)cc1 | 7.17% (inactive) | -3.78 | -0.531
2 | C[C@@H]1CCCCO[C@@H](CN(C)C(=O)Nc2cccc3ccccc23)[C@H](C)CN([C@H](C)CO)C(=O)c2cc(NS(C)(=O)=O)ccc2O1 | 2.97% (inactive) | -14.8 | -1.87
3 | Cn1cc(CCC(=O)NCc2ccc3c(c2)OCO3)c2ccccc21 | -21.5% (active) | -10.6 | 2.95
4 | O=C(COC(=O)Cc1ccc(Cl)cc1Cl)NCc1ccco1 | -17.4% (inactive) | -6.25 | 0.815
5 | O=C(Nc1ccc(C(F)(F)F)cc1)c1cccc(-n2cnnn2)c1 | -24.6% (active) | -17.2 | -9.02
6 | Cc1nc2ccc(NC(=O)C3CCCCC3)cc2s1 | -1.32% (inactive) | -0.83 | -0.607
7 | CCOc1ccc2sc(NS(=O)(=O)c3ccc(N)cc3)nc2c1 | -24.1% (active) | -5.58 | -5
8 | COc1ccc(NC(=O)Nc2ccc3c(c2)C(=O)N([C@H](C)CO)C[C@@H](C)[C@H](CN(C)CC2CCCCC2)OCCCC[C@@H](C)O3)cc1 | 2.06% (inactive) | -1.06 | 2.56
9 | C[C@@H]1CN([C@H](C)CO)C(=O)Cc2cc(NC(=O)Cn3cnnn3)ccc2O[C@@H]1CN(C)S(=O)(=O)c1ccc(F)cc1 | 4.41% (inactive) | -2.05 | 0.611
10 | Cc1ccccc1-c1ccc([C@H]2[C@H](CO)N3C(=O)CN(C(=O)c4cccnc4)C[C@@H]23)cc1 | -0.83% (inactive) | -6.48 | 5.21
11 | COc1ccccc1NS(=O)(=O)c1ccc(C(=O)N2CCN(c3ccccc3O)CC2)cc1 | -1.32% (inactive) | -2.56 | -0.007
12 | CCCC#Cc1ccc([C@H]2[C@H]3CN(C(=O)Nc4cc(F)ccc4F)CC(=O)N3[C@H]2CO)cc1 | -18.4% (inactive) | -50.2 | 11.1
13 | O=C(C1CCOCC1)N1C[C@H]2[C@@H](c3ccccc31)[C@@H](CO)N2Cc1ccccc1 | -1.33% (inactive) | 0.79 | -0.998
14 | COc1ccc(NC(=O)Nc2cccc3c2O[C@@H](CN(C)S(=O)(=O)c2cn(C)cn2)[C@H](C)CN([C@@H](C)CO)C3=O)cc1 | -1.33% (inactive) | -1.5 | -0.415
15 | CC(C)=N/N=C1/NC(=O)C(Cc2ccccc2)S1 (stereo not given) | 5.19% (inactive) | 0.06 | 4.42
16 | C[C@H]1CN([C@@H](C)CO)C(=O)c2cc(-c3ccncc3)cnc2O[C@@H]1CN(C)C(=O)C1CCCCC1 | 0.821% (inactive) | 4.66 | -3.44
17 | Cc1n[nH]c(=O)nc1N/N=C/c1cccs1 | 12.5% (inactive) | -10.6 | 3.52
18 | CCCCNC(=O)C1(O)c2ccccc2NC(=O)N1c1ccc(Cl)cc1 (stereo not given) | -25.8% (active) | -20.4 | 0.114
19 | Cc1ccccc1OS(=O)(=O)c1cccc([N+](=O)[O-])c1 | -22.9% (active) | -15.1 | -4.54
20 | Cc1ccc(SC(C)C(=O)NCc2ccc(F)cc2)cc1 (stereo not given) | 7.25% (inactive) | 3.19 | -0.85

Row | SMILES | GFP signal change (wild-type ribosome) | OD600 change [%] | RFP signal change [%]
21 | C[C@H](O)C#Cc1ccc2c(c1)O[C@H](CN(C)Cc1cccnc1)[C@@H](C)CN([C@H](C)CO)S2(=O)=O | -1.81% (inactive) | 5.84 | -2.32
22 | O=C(C[C@@H]1CC[C@@H]2[C@H](COC[C@H](O)CN2S(=O)(=O)c2ccc(F)cc2)O1)NCc1ccc(Cl)c(Cl)c1 | -20.8% (inactive) | -43.9 | 0.781
23 | COc1ccc(S(=O)(=O)N[C@@H]2CC[C@@H](CC(=O)N3CCC(Cc4ccccc4)CC3)O[C@@H]2CO)cc1 | 8.03% (inactive) | -22.7 | 10.2
24 | COC(=O)[C@@]1(C)[C@H]2C(=O)N(Cc3ccccc3)C(=O)[C@H]2[C@H]2CN=C(SCC3CC3)N21 | -47.6% (inactive) | -80 | -15.4
25 | O=C(Nc1ccc(C(F)(F)F)cc1)N[C@@H]1CC[C@H](CCNC(=O)c2ccccc2F)O[C@@H]1CO | -6.45% (inactive) | -10.8 | 3.96
26 | CNC[C@H]1Oc2ccccc2CC(=O)N(C)C[C@H]1C | 1.46% (inactive) | 4.75 | -1.05
27 | COc1ccc(C(=O)C2CCCN(C(=O)c3ccc(OC)o3)C2)c(C)c1 (stereo not given) | -3.94% (inactive) | -8.41 | -1.22
28 | C[C@@H]1CN([C@@H](C)CO)S(=O)(=O)c2ccc(C#C[C@@H](C)O)cc2O[C@@H]1CN(C)C(=O)Cc1ccccn1 | 3.39% (inactive) | 0.98 | -0.13
29 | COc1ccc(Br)cc1/C=N/Nc1ccc(S(=O)(=O)Nc2ccccc2C(=O)O)cc1[N+](=O)[O-] | -24.6% (active) | 15.1 | -1.87
30 | Cc1coc2cc3oc(=O)c(CCC(=O)O)c(C)c3cc12 | -8.99% (inactive) | -10.5 | 3.81
31 | OC[C@@H]1[C@@H](c2ccccc2)C2(CN(Cc3cccc(F)c3)C2)N1CC1CCCC1 | -23.5% (inactive) | -64.7 | 20.6
32 | CCCNC(=O)N1[C@H](CO)[C@@H]2c3ccccc3N(C(=O)C3CC3)C[C@@H]21 | 6.32% (inactive) | 5.65 | 0.0995
33 | CCOC(=O)c1c(N)sc2c1CCCC2=O | 1.16% (inactive) | -0.897 | -0.662
34 | C[C@H]1CN([C@@H](C)CO)C(=O)CCCn2nncc2CO[C@H]1CN(C)Cc1ccc2c(c1)OCO2 | -1.02% (inactive) | 5.54 | 0.27
35 | COc1cccc(-c2ccc([C@H]3[C@H](CO)N4CCCCN(S(=O)(=O)c5cccs5)C[C@@H]34)cc2)c1 | -0.886% (inactive) | -0.41 | 0.565
36 | COC(=O)c1cc(OC)ccc1-c1ccc(OC)cc1 | -32.6% (active) | -15.3 | -6.08
37 | Cc1ccc(S(=O)(=O)Nc2ccc3c(c2)C(=O)N([C@@H](C)CO)C[C@H](C)[C@@H](CN(C)S(=O)(=O)c2ccc(C)cc2)O3)cc1 | 0.928% (inactive) | 0.52 | 1.47
38 | O=C(O)c1[nH]c2ccccc2c1C(c1cccc(O)c1)c1c(C(=O)O)[nH]c2ccccc12 | -25.6% (active) | -18.5 | 8.53
39 | CC(=O)Nc1ccc(C=Cc2ccc([N+](=O)[O-])cc2)cc1 | 2.45% (inactive) | 3.79 | -1.71
40 | CC1CCN(C(=S)c2ccc(-c3ccc(Cl)cc3Cl)o2)CC1 | -16.5% (inactive) | -16.4 | -6.12
